# RORgamma inh: ROR gamma (mouse) transcription inhibition; P51450; 310,000 compounds, 5.4% hits; Drosophila S2 Gal4-RORgamma UAS-luciferase reporter, 20 h; Potency, µM (series often up to 53.6 µM), without a hit: at the top dose activity change, negative = inhibition, hits mostly inhibitors; note: potency is the fitted concentration of half-maximal effect; nearly all actives have a fitted effect of over 60% in size
# Target sequence (P51450 whole entry, looked up, the tested form may be a part): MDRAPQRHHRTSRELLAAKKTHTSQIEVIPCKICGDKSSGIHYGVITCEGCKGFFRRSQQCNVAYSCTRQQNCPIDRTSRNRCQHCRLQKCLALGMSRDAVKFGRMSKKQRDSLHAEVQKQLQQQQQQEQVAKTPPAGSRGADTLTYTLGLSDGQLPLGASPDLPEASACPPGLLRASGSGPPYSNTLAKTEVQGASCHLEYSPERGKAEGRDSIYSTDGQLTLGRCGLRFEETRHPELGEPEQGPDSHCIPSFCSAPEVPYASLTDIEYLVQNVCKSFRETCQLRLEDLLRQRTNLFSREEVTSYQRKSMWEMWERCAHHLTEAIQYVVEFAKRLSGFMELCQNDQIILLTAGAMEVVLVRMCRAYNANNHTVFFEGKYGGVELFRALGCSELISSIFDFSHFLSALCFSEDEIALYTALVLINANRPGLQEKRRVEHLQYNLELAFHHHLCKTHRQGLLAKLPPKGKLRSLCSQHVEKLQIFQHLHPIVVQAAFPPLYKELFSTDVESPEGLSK
#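 Using a luciferase readout, inhibitors were identified by reduced reporter activity in Drosophila cells coexpressing a copper-inducible Gal4–ROR gamma fusion and UAS-driven Photinus luciferase, incubated 20 hr after 700 uM copper sulfate.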
# DT40 TDP1 no CPT: qHTS for Inhibitors of human tyrosyl-DNA phosphodiesterase 1 (TDP1): qHTS in cells in absence of CPT | 420,000 compounds, 15% hits | DT40 Tdp1-/- hTDP1 cells, no CPT, ATP luminescence, 48 h | Potency, µM (doses to about 46.2 µM), inactives show top-dose activity change, negative = growth inhibition, hits mostly inhibitors; note: potency is the fitted concentration of half-maximal effect; nearly all actives have a fitted effect of over 55% in size
#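 A cellular qHTS used chicken DT40 cells lacking endogenous Tdp1 but carrying stably transfected human TDP1. Compounds were applied without camptothecin, and cell growth kinetics were judged by ATP-dependent luminescence after ≥48 hr.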
# LDHA block: blocks human lactate dehydrogenase A | AID 1347041 | purified LDHA, NADH/diaphorase-resazurin fluorescence; hits give low values | P00338 | activity change, % (values are at about 110 or 230 µM) | 480,000 compounds, 0.15% hits; in the data active = activity change below about -30%; inconclusive = mostly about -25% to -30%;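 note: plate controls were DMSO wells for no effect and wells without enzyme for full effect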
#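 Remaining NADH was detected by diaphorase (0.133 mg/mL) converting 37 µM resazurin to fluorescent resorufin, read at 0 and 20 minutes. The preceding 5-minute room-temperature reaction used 2 nM LDHA, 0.2 mM sodium pyruvate and 0.06 mM NADH at pH 7.4.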
# TDP1 cell CPT: growth inhibition of DT40 Tdp1-/-;hTDP1 cells with camptothecin (screen for TDP1 inhibitors) | chicken DT40 Tdp1-/-;hTDP1 cells + 20 nM CPT, ATP luminescence, 48 h | Potency, µM (series often up to 46.2 µM), for the others: at the highest dose activity change, negative = growth inhibition, most hits filed as inhibitors | 420,000 compounds, 12% hits | AID 686979; note: potency is the fitted concentration of half-maximal effect; nearly all actives have a fitted effect of over 55% in size
#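 Chicken DT40 Tdp1-/- cells stably complemented with human TDP1 were seeded at 400 cells/well in medium containing 20 nM camptothecin, exposed to pin-transferred compounds, and grown at 37 °C for at least 48 hr. Viability was read as ATP luminescence.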
# IL1B secr inh: blocks inflammasome-driven IL-1 beta release; THP-1 LPS/ATP IL-1B secretion, AlphaLISA, 16 h; hits give low values; activity change, % at 57.5 µM; 360,000 compounds, 4.7% hits; in the data active = activity change below about -50%; inconclusive = mostly about -30% to -49%
#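 Secreted IL-1B measured by AlphaLISA bead assay after 16 h compound exposure of THP-1 cells; compounds (final up to 57.5 uM) added 1 h before LPS (250 ng/mL) and ATP (1.25 mM) stimulation; lower signal means less secretion.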
# Gal4-VP16 FLuc: Gal4-VP16 reporter inhibition counter-screen; Drosophila S2 Gal4-VP16 UAS-luciferase, luminescence, 20 h; Potency, µM (highest dose often 53.6 µM), inactives show at the highest dose activity, negative = inhibition, usual class: inhibitors; 310,000 compounds, 3.5% hits; AID 2546;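 note: Gal4-VP16 expression switched on by copper sulfate through the metallothionein promoter; potency is the fitted concentration of half-maximal effect; nearly all actives have a fitted effect of over 50% in size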
# An asterisk follows results filed as active; u = inconclusive; x = no result shown; [ ] = dose if it differs, or a comment. A selection: hits, their analogues and other compounds. The true share with any hit is near 18%. Unless noted, calls come from the whole dose curve; as a rule, active = well fitted curve in the direction sought with a large enough effect; inconclusive = small, poorly fitted or top-dose-only effect, or another doubt; inactive = no such curve, though single readings can be large; an effect the other way counts as inactive or inconclusive. Unless noted, % is set by controls: 0 for no effect and ±100 for the full control effect.
SMILES,RORgamma inh,DT40 TDP1 no CPT,LDHA block,TDP1 cell CPT,IL1B secr inh,Gal4-VP16 FLuc
Cc1ccc(C(=O)NCC(c2cccs2)S(=O)(=O)c2cccs2)cc1 (configuration not stated),x,9.2µM*,6.3,20.6µM*,x,x
O=C(COC(=O)/C=C/c1cccs1)Nc1nc(-c2ccccc2)cs1,u,13µM*,0.6,16.4µM*,-12.6,u
CCc1nc2ccc(C(=O)N3CCN(c4ccccc4)CC3)cn2c1N(C)CCC(C)C,x,20.6µM*,4.8,u,-10.5,x
Cc1cc(Br)ccc1NC(=O)CN(C)Cc1nc2ccccc2o1,x,x,9.7,x,x,x
O=C(COc1ccc(Br)cc1)N1CCC(c2nc3ccccc3o2)CC1,x,x,4.6,x,x,x
CC(C)Cn1c(SC(C)C(=O)Nc2nccs2)nnc1-c1ccco1 (configuration not stated),x,x,-4.1,x,x,x
N#C/C(=C(/O)COC(=O)CSc1ccc2ccccc2c1)c1nc2ccccc2[nH]1,7.08µM*,2.91µM*,7.3,5.17µM*,-105.3*,14.1µM*
CC(C)(C)c1ccc(O)c(N=Cc2cc3c(cc2[N+](=O)[O-])OCO3)c1,u,16.4µM*,13.0,u,48.8,u
COc1ccccc1C(=O)Oc1ccc(Cl)cc1C(=O)/C=C/c1ccc(F)cc1,x,x,7.8,x,x,x
CC(NC(=O)c1ccc(CS(C)(=O)=O)cc1)c1ccc(F)cc1 (configuration not stated),x,x,-0.2,x,x,x
CCCC[C@@H](CN[C@H](C)CNC)NCC1CCC(C(C)(C)C)CC1 (some centres not stated),11.2µM*,6.51µM*,-3.8,5.8µM*,-67.0*,-23.7%
COc1cccc(CN(C)C(=O)c2cccc(S(=O)(=O)Nc3cccc(C)c3)c2)c1OC,x,16.4µM*,-2.4,23.1µM*,-11.6,x
CCCN1CCN(c2ncnc3sc(C(=O)Nc4c(C)cc(C)cc4C)c(C)c23)CC1,x,10.3µM*,-0.9,16.4µM*,x,x
COc1ccc(C2NC(=S)N(c3ccccc3)C(C)=C2C(=O)Nc2ccccc2)cc1 (configuration not stated),0.0%,-14.5%,-2.8,-13.8%,-4.7,u
Cc1ccc([C@H]2N[C@]3(CCCN(Cc4ccc(Cl)cc4)C3=O)[C@H]3C(=O)N(C)C(=O)[C@@H]23)cc1,x,u,2.4,u,15.8,x
Nc1nc2sc3c(c2cc1C(=O)NCC(=O)O)CCCC3,10µM*,-5.1%,-5.2,-27.9%,15.2,u
O=C(NCc1ccc2c(c1)OCO2)C1CCCN(S(=O)(=O)c2cccc3nonc23)C1 (configuration not stated),-15.4%,u,-7.5,u,-5.0,-15.4%
O=[N+]([O-])c1ccc(NCCOc2ccccc2Cl)nc1,u,-19.7%,0.1,-24.1%,-65.6*,-13.4%
Cc1ccc2[nH]c3c(c2c1)CCc1cn[nH]c1-3,3.3%,23.1µM*,15.4,u,-13.0,u
C/C(=N\NC(=O)c1ccncc1)C1CC1,x,x,-1.2,x,x,x
Cc1nc(N2CCN(c3ccccn3)CC2)c2c(C)c(C(=O)N3CCN(c4ccccc4F)CC3)sc2n1,40.2%,20.6µM*,-7.3,u,u,-16.2%
Cc1ccccc1NC(=S)N1CCN(Cc2ccc3c(c2)OCO3)CC1,u,u,-2.5,2.0%,-2.4,u
CCC(=O)NC(=S)Nc1cccc(C(=O)N(CC)CC)c1,x,x,-7.9,x,x,x
COc1ccccc1N1CCN(c2ccnc3cc(Cl)ccc23)CC1,13.2%,4.61µM*,-1.2,2.59µM*,40.3,7.9%
O=C(O)CCCCCN1C(=O)/C(=C\c2ccncc2)SC1=S,12.6µM*,23.1µM*,26.6,23.1µM*,-99.3*,10µM*
SMILES,RORgamma inh,DT40 TDP1 no CPT,LDHA block,TDP1 cell CPT,IL1B secr inh,Gal4-VP16 FLuc
CCCCC(=O)NCc1ccc(-c2nc3ccccc3s2)cc1,x,x,-30.5*,x,x,x
NC[C@H]1O[C@@H](n2ccc(N)nc2=O)[C@H](O)[C@@H]1O,x,u,-11.9,u,21.4,x
COc1ccccc1CN1CCN(C/C=C/c2ccccc2)CC1,x,x,2.8,x,x,x
Cc1ccc(NC(=O)c2sc3nc(CCl)[nH]c(=O)c3c2C)c(C)c1,2.4%,14.6µM*,-8.1,14.6µM*,-86.8*,u
O=C(N/N=C\c1c[nH]c2ccccc12)c1ccc(O)cc1,6.31µM*,-13.3%,-6.6,5.4%,-8.7,-17.3%
Cc1cc(Nc2ccc(Cl)cc2)nc(N)n1,10.8%,u,-3.9,u,22.5,-5.4%
Nc1ccc([N+](=O)[O-])c2ncccc12,x,x,3.0,x,x,x
CCOC(=O)/C(=C\c1ccc([N+](=O)[O-])o1)NC(=O)c1ccccc1,-44.1%,17.8µM*,-1.2,23.1µM*,-8.3,17.9%
CC(C)c1ccc(NC(=O)c2cc(S(=O)(=O)NCc3ccccc3Cl)ccc2F)cc1,x,9.2µM*,2.8,6.51µM*,x,x
COC(=O)c1ccc2nc(C3CCCCC3)c(Cc3ccc(C)cc3)n2c1,x,23.1µM*,0.4,25.9µM*,6.3,x
CCN1CCN(c2ncc3c(n2)CC(c2cc(OC)c(OC)c(OC)c2)CC3=O)CC1 (configuration not stated),18.9%,3.26µM*,-1.1,4.61µM*,26.5,-18.5%
CCc1cccc(C)c1NC(=O)CO/N=C(\C)c1cc2ccccc2o1,0.9%,23.1µM*,-4.8,18.4µM*,-2.1,13.3%
COc1ccc(OCC(O)CN2CCN(CC(O)COc3ccc(OC)cc3)CC2)cc1 (configuration not stated),-23.1%,4.0%,-1.8,-7.8%,-5.0,3.0%
CCN(Cc1ccccc1)C(c1ccc(C(F)(F)F)cc1)c1nnnn1C(C)(C)C (configuration not stated),x,20.6µM*,-5.2,u,-1.2,x
N#Cc1ccc(NC(=O)COCc2cc(-c3ccc(F)cc3)on2)cc1,x,20.6µM*,-6.0,u,x,x
C#Cc1ccc(CN2CCCC(C(=O)Nc3ccccc3Oc3cccnc3)C2)cc1 (configuration not stated),-4.8%,u,-4.1,u,u,-5.6%
O=C(Cc1ccccc1)NNC(=O)Cc1ccccc1,10.7%,1.6%,-11.8,5.3%,-0.7,4.4%

# Source: PubChem (National Center for Advancing Translational Sciences (NCATS))
